# Values joined by “and” are separate entries in the source; they are usually repeats but may differ in a detail not shown here. Equal entries are not always repeated.
# Target: Bromodomain-containing protein 4 (Homo sapiens) (UniProt O60885)
# Conditions: Compound concentration 20.0 uM, Protein concentration 2.0 uM, Result type QC Liability
row,SMILES,ΔTm
1,CC(C)c1cnn2c(NCc3ccccc3)cc(NCCCCCCN)nc12,0.76 °C
2,CC(=O)N1CCC(c2ccc(C(=O)NC(=N)N)cc2C(F)(F)F)CC1,-0.62 °C
3,CNc1oc(-c2cccc3ccccc23)nc1C#N,-3.26 °C
4,CCC(=O)N[C@H]1CC[C@@H](C(=O)N(C)c2ccc(-c3nc4ccccc4o3)cc2)C1,0.09 °C
5,Cn1cc(-n2cnc3c(NCc4nc5cc(Cl)c(Cl)cc5[nH]4)nc(N4CCOCC4)nc32)cn1,0.71 °C
6,O=c1cc(C2CCNCC2)n2nc3cccc(Cl)c3c2[nH]1,-0.48 °C
7,Cc1[nH]c2c(N3CCCCC3)c(-c3ccccc3)nn2c(=O)c1-c1ccc(O)cc1,-1.3 °C
8,O=C(O)CCC/C=C\C[C@@H]1[C@@H](/C=C/[C@@H](O)COc2cccc(C(F)(F)F)c2)[C@H](O)C[C@@H]1O,-0.49 °C
9,C[C@@H](COCCC(=O)N1CCN(c2ncc(C(F)(F)F)cn2)CC1)Nc1cn[nH]c(=O)c1C(F)(F)F,-1.99 °C
10,CN(C)C(=O)c1cc2cnc(Nc3ccc(N4CCN(CCCCNC(=O)COc5cccc6c5C(=O)N(C5CCC(=O)NC5=O)C6=O)CC4)cn3)nc2n1C1CCCC1 (stereo not drawn),-0.39 °C
11,O=C(Nc1snnc1C(=O)Nc1ccc(N2CCCC2)cc1)c1cncc(C(F)(F)F)c1,-0.7 °C
12,CCc1ncnc(N2CCN(C(C)=O)CC2)c1C#Cc1ccc(N)nc1,-1.64 °C
13,Cc1cccc(-c2nn3c(c2-c2ccnc4ccc(C(N)=O)cc24)CCC3)n1,-2.31 °C
14,N[C@@H](CC(=O)O)Cn1nnc(-c2ccc(Oc3ncc(Cl)cc3F)cc2)n1,-12.6 °C
15,C[C@@H]1CCNC(=O)c2cc3ccc(C(=O)Nc4nc5ccccc5n4CCCN(C)C)cc3n21,-0.87 °C
16,O=C(CCCCCCc1ccccc1)c1ncc(-c2ccccn2)o1,-1.06 °C
17,Cc1ccc(-n2nc(C(C)(C)C)cc2NC(=O)Nc2ccc(OCCN3CCOCC3)c3ccccc23)cc1,0 °C and -1.27 °C
18,Cc1c(CN2CCC3(CC2)CN(c2ncnc4sc(CC(F)(F)F)cc24)C3)ccc2c1cc(C#N)n2CC(N)=O,1.17 °C
19,C[S+]([O-])c1ccc(-c2nc(-c3cccc(I)c3)c(-c3ccncc3)[nH]2)cc1 (stereo not drawn),-3.51 °C
20,CC(C)[C@H](CO)Nc1nc(Nc2ccc(C(=O)O)c(Cl)c2)c2ncn(C(C)C)c2n1,0.61 °C

row,SMILES,ΔTm
1,Cc1nccc(COC(=O)N2C[C@@H]3[C@@H](CNC(=O)c4ccc5[nH]nnc5c4)[C@@H]3C2)n1,-4.78 °C
2,Cc1cc2c(-c3ccco3)cnc(N[C@H]3CCN(C)C[C@@H]3C(=O)NC3CCCCC3)c2[nH]c1=O,3.29 °C
3,Cc1cc2nc(N3CCC(C(=O)NC4CCCC4)CC3)n(C(C)C)c2cc1C,-0.57 °C
4,CCC(C(=O)Nc1ccc(-c2cc3ccccc3s2)c(C(N)=O)c1)c1nccs1 (stereo not drawn),-0.87 °C
5,COc1cc(-c2cc3ncccc3c(O[C@@H](C)[C@H]3CNC(=O)C3)n2)cc(OC)c1OC,1.39 °C
6,CC(C)N(CCCCOCC(=O)O)c1cnc(-c2ccccc2)c(-c2ccccc2)n1,-1.87 °C
7,Cc1nccn1-c1ccc(Sc2cccc(C3(C(N)=O)CCOCC3)c2)cc1,-0.68 °C
8,NC1(c2ccc(-c3nc4c(O)ccnn4c3-c3ccccc3)cc2)CCC1,-0.63 °C
9,COc1cc(F)ccc1-c1cc(Nc2cc(CS(C)(=N)=O)ccn2)ncc1F (stereo not drawn),0.98 °C
10,Nc1nc(-c2nn(Cc3ccccc3F)c3ncccc23)ncc1C1CC1,1.11 °C
11,O=C(O)CCCc1cc2cc(Cl)ccc2n1S(=O)(=O)c1ccc2ncsc2c1,-3.71 °C
12,Cc1[nH]nc(C(F)(F)F)c1Cc1sc2c(c1C(=O)N1C[C@](C)(O)CO1)c(=O)n(C)c(=O)n2C(C)C,-1.28 °C
13,N#C/C(=C\c1ccc(O)c(O)c1)C(=O)OCCc1cccs1,-0.61 °C
14,CS(C)(=O)=Nc1ccc(-c2ccc(-c3nc4[nH]c(O[C@@H]5CO[C@H]6[C@@H]5OC[C@H]6O)nc4cc3Cl)cc2)cc1,1.46 °C
15,Cc1cc(OC2CCS(=O)(=O)CC2)cc(C)c1-c1cccc(COc2ccc(CCC(=O)O)c(F)c2)c1,-5.08 °C
16,CC1(C)C(=O)N([C@H]2CCc3c(O)cccc32)c2nc(Nc3cccc(CN4CCCC4)c3)ncc21,-2.45 °C
17,CN1CCN(C(=O)c2ccc(N(C)c3ncc(C(F)(F)F)c(N[C@@H]4CCC[C@@H]4C(N)=O)n3)cc2)CC1,-1.86 °C
18,CC(C)(C)OC(=O)CN(Cc1ccc(Cl)cc1)Cc1ccc([N+](=O)[O-])s1,-2.44 °C
19,C[C@H](CCC(=O)O)[C@H]1CC[C@H]2[C@@H]3[C@H](O)C[C@@H]4C[C@H](O)CC[C@]4(C)[C@H]3C[C@H](O)[C@]12C,-2.7 °C

# Target: T1, Transcription intermediary factor 1-alpha (Homo sapiens) (UniProt O15164)
# T1 sequence (whole entry): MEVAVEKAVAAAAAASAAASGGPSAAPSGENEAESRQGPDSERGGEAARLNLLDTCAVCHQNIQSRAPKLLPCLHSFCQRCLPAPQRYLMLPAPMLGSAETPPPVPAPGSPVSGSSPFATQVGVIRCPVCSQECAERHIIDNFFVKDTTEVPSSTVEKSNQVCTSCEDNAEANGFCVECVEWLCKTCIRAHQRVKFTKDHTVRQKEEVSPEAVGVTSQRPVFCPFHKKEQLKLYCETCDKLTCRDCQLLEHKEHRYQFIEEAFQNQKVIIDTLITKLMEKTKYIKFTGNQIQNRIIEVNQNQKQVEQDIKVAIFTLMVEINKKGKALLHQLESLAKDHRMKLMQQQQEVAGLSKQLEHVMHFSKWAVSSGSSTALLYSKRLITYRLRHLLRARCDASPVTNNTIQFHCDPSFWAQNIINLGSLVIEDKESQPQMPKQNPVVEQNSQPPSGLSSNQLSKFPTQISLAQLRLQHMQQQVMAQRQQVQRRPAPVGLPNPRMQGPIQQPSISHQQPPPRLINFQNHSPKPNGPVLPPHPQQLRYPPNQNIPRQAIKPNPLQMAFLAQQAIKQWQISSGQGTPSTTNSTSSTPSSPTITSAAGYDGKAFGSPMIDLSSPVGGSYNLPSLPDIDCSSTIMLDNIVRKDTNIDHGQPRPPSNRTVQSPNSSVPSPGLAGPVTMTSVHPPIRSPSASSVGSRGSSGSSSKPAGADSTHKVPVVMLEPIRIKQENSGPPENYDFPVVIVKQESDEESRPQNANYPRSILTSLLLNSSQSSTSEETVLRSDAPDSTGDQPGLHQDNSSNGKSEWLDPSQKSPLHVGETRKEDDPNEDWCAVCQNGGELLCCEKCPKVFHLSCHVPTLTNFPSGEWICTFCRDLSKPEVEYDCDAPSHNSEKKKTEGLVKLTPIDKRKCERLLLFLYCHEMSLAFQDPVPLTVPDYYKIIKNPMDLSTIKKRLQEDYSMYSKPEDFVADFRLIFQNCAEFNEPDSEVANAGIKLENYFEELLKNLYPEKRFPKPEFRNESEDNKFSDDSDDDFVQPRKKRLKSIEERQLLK
# Conditions: Compound concentration 20.0 uM, Protein concentration 2.0 uM, Result type QC Liability
row,SMILES,ΔTm
1,CC(C)c1cnn2c(NCc3ccccc3)cc(NCCCCCCN)nc12,-3.25 °C
2,CC(=O)N1CCC(c2ccc(C(=O)NC(=N)N)cc2C(F)(F)F)CC1,0.53 °C
3,CNc1oc(-c2cccc3ccccc23)nc1C#N,-0.7 °C
4,CCC(=O)N[C@H]1CC[C@@H](C(=O)N(C)c2ccc(-c3nc4ccccc4o3)cc2)C1,0.23 °C
5,Cn1cc(-n2cnc3c(NCc4nc5cc(Cl)c(Cl)cc5[nH]4)nc(N4CCOCC4)nc32)cn1,-0.85 °C
6,O=c1cc(C2CCNCC2)n2nc3cccc(Cl)c3c2[nH]1,0.25 °C
7,Cc1[nH]c2c(N3CCCCC3)c(-c3ccccc3)nn2c(=O)c1-c1ccc(O)cc1,-2.05 °C
8,O=C(O)CCC/C=C\C[C@@H]1[C@@H](/C=C/[C@@H](O)COc2cccc(C(F)(F)F)c2)[C@H](O)C[C@@H]1O,-0.79 °C
9,C[C@@H](COCCC(=O)N1CCN(c2ncc(C(F)(F)F)cn2)CC1)Nc1cn[nH]c(=O)c1C(F)(F)F,-0.95 °C
10,CN(C)C(=O)c1cc2cnc(Nc3ccc(N4CCN(CCCCNC(=O)COc5cccc6c5C(=O)N(C5CCC(=O)NC5=O)C6=O)CC4)cn3)nc2n1C1CCCC1 (stereo not drawn),-1.79 °C
11,O=C(Nc1snnc1C(=O)Nc1ccc(N2CCCC2)cc1)c1cncc(C(F)(F)F)c1,-1.14 °C
12,CCc1ncnc(N2CCN(C(C)=O)CC2)c1C#Cc1ccc(N)nc1,-3.55 °C
13,Cc1cccc(-c2nn3c(c2-c2ccnc4ccc(C(N)=O)cc24)CCC3)n1,-2.8 °C
14,N[C@@H](CC(=O)O)Cn1nnc(-c2ccc(Oc3ncc(Cl)cc3F)cc2)n1,-0.53 °C
15,C[C@@H]1CCNC(=O)c2cc3ccc(C(=O)Nc4nc5ccccc5n4CCCN(C)C)cc3n21,-0.45 °C
16,O=C(CCCCCCc1ccccc1)c1ncc(-c2ccccn2)o1,-0.23 °C
17,Cc1ccc(-n2nc(C(C)(C)C)cc2NC(=O)Nc2ccc(OCCN3CCOCC3)c3ccccc23)cc1,-0.19 °C and -3.17 °C
18,Cc1c(CN2CCC3(CC2)CN(c2ncnc4sc(CC(F)(F)F)cc24)C3)ccc2c1cc(C#N)n2CC(N)=O,0.7 °C
19,C[S+]([O-])c1ccc(-c2nc(-c3cccc(I)c3)c(-c3ccncc3)[nH]2)cc1 (stereo not drawn),-2.56 °C
20,CC(C)[C@H](CO)Nc1nc(Nc2ccc(C(=O)O)c(Cl)c2)c2ncn(C(C)C)c2n1,-2.66 °C

row,SMILES,ΔTm
1,Cc1nccc(COC(=O)N2C[C@@H]3[C@@H](CNC(=O)c4ccc5[nH]nnc5c4)[C@@H]3C2)n1,0.34 °C
2,Cc1cc2c(-c3ccco3)cnc(N[C@H]3CCN(C)C[C@@H]3C(=O)NC3CCCCC3)c2[nH]c1=O,-2.71 °C
3,Cc1cc2nc(N3CCC(C(=O)NC4CCCC4)CC3)n(C(C)C)c2cc1C,-0.87 °C
4,CCC(C(=O)Nc1ccc(-c2cc3ccccc3s2)c(C(N)=O)c1)c1nccs1 (stereo not drawn),0.44 °C
5,COc1cc(-c2cc3ncccc3c(O[C@@H](C)[C@H]3CNC(=O)C3)n2)cc(OC)c1OC,0.27 °C
6,CC(C)N(CCCCOCC(=O)O)c1cnc(-c2ccccc2)c(-c2ccccc2)n1,-0.66 °C
7,Cc1nccn1-c1ccc(Sc2cccc(C3(C(N)=O)CCOCC3)c2)cc1,-1.02 °C
8,NC1(c2ccc(-c3nc4c(O)ccnn4c3-c3ccccc3)cc2)CCC1,-1.89 °C
9,COc1cc(F)ccc1-c1cc(Nc2cc(CS(C)(=N)=O)ccn2)ncc1F (stereo not drawn),-2.98 °C
10,Nc1nc(-c2nn(Cc3ccccc3F)c3ncccc23)ncc1C1CC1,0.4 °C
11,O=C(O)CCCc1cc2cc(Cl)ccc2n1S(=O)(=O)c1ccc2ncsc2c1,-1.33 °C
12,Cc1[nH]nc(C(F)(F)F)c1Cc1sc2c(c1C(=O)N1C[C@](C)(O)CO1)c(=O)n(C)c(=O)n2C(C)C,-0.8 °C
13,N#C/C(=C\c1ccc(O)c(O)c1)C(=O)OCCc1cccs1,0.49 °C
14,CS(C)(=O)=Nc1ccc(-c2ccc(-c3nc4[nH]c(O[C@@H]5CO[C@H]6[C@@H]5OC[C@H]6O)nc4cc3Cl)cc2)cc1,0.39 °C
15,Cc1cc(OC2CCS(=O)(=O)CC2)cc(C)c1-c1cccc(COc2ccc(CCC(=O)O)c(F)c2)c1,-3.73 °C
16,CC1(C)C(=O)N([C@H]2CCc3c(O)cccc32)c2nc(Nc3cccc(CN4CCCC4)c3)ncc21,-2.64 °C
17,CN1CCN(C(=O)c2ccc(N(C)c3ncc(C(F)(F)F)c(N[C@@H]4CCC[C@@H]4C(N)=O)n3)cc2)CC1,0.25 °C
18,CC(C)(C)OC(=O)CN(Cc1ccc(Cl)cc1)Cc1ccc([N+](=O)[O-])s1,-2.89 °C
19,C[C@H](CCC(=O)O)[C@H]1CC[C@H]2[C@@H]3[C@H](O)C[C@@H]4C[C@H](O)CC[C@]4(C)[C@H]3C[C@H](O)[C@]12C,-2.48 °C

# From ChEMBL document CHEMBL5308504, “Tm Shift (DSF) assay results for EUbOPEN Chemogenomics Library” (2023)
